Assay outcomes from PubChem BioAssay.
PLK1 PBD inh: inhibitors of human PLK1 polo-box domain binding. Plk1 PBD binding of FITC phosphopeptide, fluorescence polarization. 360,000 compounds, 2.8% hits. Potency, µM, most hits filed as inhibitors. P53350; also: series mostly up to about 57 µM; nearly all actives have a fitted effect of over 65% in size
Target sequence (P53350 whole entry, looked up, the tested form may be a part): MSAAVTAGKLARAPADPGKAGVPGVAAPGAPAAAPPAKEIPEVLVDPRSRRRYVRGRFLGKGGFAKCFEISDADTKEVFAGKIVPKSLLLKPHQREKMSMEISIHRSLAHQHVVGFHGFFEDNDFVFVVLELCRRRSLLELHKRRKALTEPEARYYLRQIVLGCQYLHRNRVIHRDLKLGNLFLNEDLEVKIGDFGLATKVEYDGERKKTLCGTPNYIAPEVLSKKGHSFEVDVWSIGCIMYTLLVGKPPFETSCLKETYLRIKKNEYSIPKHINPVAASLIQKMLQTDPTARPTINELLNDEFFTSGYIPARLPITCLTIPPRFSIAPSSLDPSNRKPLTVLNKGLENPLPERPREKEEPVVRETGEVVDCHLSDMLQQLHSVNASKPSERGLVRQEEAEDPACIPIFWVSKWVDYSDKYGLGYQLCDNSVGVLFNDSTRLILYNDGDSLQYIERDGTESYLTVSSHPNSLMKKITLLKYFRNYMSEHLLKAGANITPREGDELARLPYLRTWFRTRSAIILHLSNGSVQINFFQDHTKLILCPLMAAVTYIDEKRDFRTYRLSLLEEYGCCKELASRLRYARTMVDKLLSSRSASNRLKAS
HP1b chromo inh: HP1-beta chromodomain-methylated histone interaction inhibition; Potency, µM (top dose mostly 114 µM), hits mostly inhibitors; AID 540317; 390,000 compounds, 0.56% hits; AlphaScreen HP1-beta / biotin-H3K9me3 peptide binding; also: nearly all actives have a fitted effect of over 70% in size
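AlphaScreen: HP1-beta (50 nM) preformed 30 min with biotin-H3(1-18)K9me3 peptide (50 nM) in PBS pH 7.4, 0.01% Tween-20. Compound added for 30 min at RT, then streptavidin donor/nickel chelate acceptor beads (10 ug/mL) for 30 min.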
BAZ2B inh: inhibitors of human BAZ2B bromodomain; Q9UIF8; AID 504333; AlphaScreen BAZ2B-H3K14Ac peptide displacement; 360,000 compounds, 4.4% hits; Potency, µM (titrated, usually from 114 µM), usual class: inhibitors; also: nearly all actives have a fitted effect of over 60% in size
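AlphaScreen displacement: compounds (up to 110uM) incubated 30 min at room temperature with a preformed 50 nM BAZ2B/50 nM biotinylated H3K14Ac peptide complex in PBS pH 7.4 with Tween-20. Donor and acceptor beads at 10 ug/mL final added, 20 min light-protected before reading.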
G9a inh: inhibitors of human histone lysine methyltransferase G9a; 350,000 compounds, 8.8% hits; Potency, µM (series often up to 102 µM), actives largely listed as inhibitors; Q96KQ7; AID 504332; G9a H3K9 monomethylation, AlphaScreen, 2 h; also: nearly all actives have a fitted effect of over 75% in size
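Enzyme 20 nM + cpd, 15 min RT; add b-H3K9 pep 500 nM / SAM 20 uM; 2 h RT; anti-H3K9me1 Ab 0.5 ug/mL + SA donor / anti-rabbit acceptor beads 20 ug/mL each, 10 min; AlphaScreen read.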
JMJD2A Tudor inh: inhibitors of human JMJD2A Tudor domain; Potency, µM (series often up to 114 µM), usual class: inhibitors; 390,000 compounds, 4.4% hits; O75164; AlphaScreen JMJD2A-Tudor / H3K4me3 peptide binding; AID 504339; also: nearly all actives have a fitted effect of over 50% in size
PI5P4Ka inh: blocks human PI5P4K alpha kinase activity; PI5P4Kalpha enzyme, ADP-Glo luminescence, 60 min; hits give low values; max response, %; AID 652105; 330,000 compounds, 1.2% hits; active = max response of -50% or lower; inconclusive = between -30% and -50%; inactive = -30% or higher; also: value at the top dose of about 77 µM
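Luminescence from ADP-Glo served as readout of PI5P4Kalpha activity in a qHTS format. Reaction: enzyme, substrate, compound, ATP at 5 microM final, 60 min at RT.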
Hits are given with their value; [ ] = another dose, or the depositor's remark. Only some compounds are listed: those with a hit (about 12% of all), similar ones and a draw of the others. Unless noted, calls follow the shape of the dose curve; as a rule, active = well fitted curve in the direction sought with a large enough effect; inconclusive = small, poorly fitted or top-dose-only effect, or another doubt; inactive = no such curve, though single readings can be large; an effect the other way counts as inactive or inconclusive.

Results for O=C(O)CNS(=O)(=O)c1ccc2[nH]c(=O)c(=O)[nH]c2c1 ?
PLK1 PBD inh: inactive; HP1b chromo inh: inactive; BAZ2B inh: inactive; G9a inh: 56.2µM; JMJD2A Tudor inh: inactive; PI5P4Ka inh: inactive

Results for Cc1ccc(-c2nn(CCC#N)cc2C=C(C#N)C#N)cc1 ?
PLK1 PBD inh: inactive; HP1b chromo inh: inactive; BAZ2B inh: inactive; G9a inh: inactive; JMJD2A Tudor inh: inactive

How did COc1ccc(-c2csc(N3CCN(C(=O)c4ccco4)CC3)n2)cc1 do in these assays?
PLK1 PBD inh: inactive; HP1b chromo inh: inconclusive; BAZ2B inh: inconclusive; G9a inh: 44.7µM; JMJD2A Tudor inh: inconclusive; PI5P4Ka inh: inactive

Results for C=CCOC(=O)Nc1nc(CCNC(=O)OC(C)(C)C)c(C(=O)O)s1 ?
PLK1 PBD inh: inactive; PI5P4Ka inh: inactive

How did CC1Nc2ncnc(N3CCN(c4ccccc4)CC3)c2N(Cc2ccc(Br)cc2)C1=O (stereo not drawn) do in these assays?
PLK1 PBD inh: inactive; HP1b chromo inh: inactive; BAZ2B inh: inconclusive; G9a inh: inactive[2.33 µM]; JMJD2A Tudor inh: inconclusive; PI5P4Ka inh: inactive

Results for COC(=O)C1=CN(c2ccc3c(c2)OCO3)C(N)=C(C#N)C1c1cccc(F)c1 (stereo not drawn) ?
PLK1 PBD inh: inactive; PI5P4Ka inh: inactive

What do the screens show for `COc1cc(OC)c(OC)cc1CNc1sc2c(c1C(=O)Nc1ccccc1OC)CCC2`?
HP1b chromo inh: inactive; BAZ2B inh: inactive; G9a inh: 13µM; JMJD2A Tudor inh: inconclusive

What do the screens show for `Cc1ccccc1NC(=O)C1Cc2ccccc2CN1C(=O)c1ccco1` (stereo not drawn)?
PLK1 PBD inh: inactive; HP1b chromo inh: inactive; BAZ2B inh: inactive; G9a inh: inconclusive; JMJD2A Tudor inh: inactive; PI5P4Ka inh: inconclusive

What do the screens show for `COc1cc(C2C(=O)N(C3CCCCC3)CC(=O)N2Cc2ccc(C)cc2)ccc1OC(C)C` (stereo not drawn)?
HP1b chromo inh: inactive; BAZ2B inh: inactive; G9a inh: inactive; JMJD2A Tudor inh: inactive

How did COc1ccc([C@H]2C[C@@H](O)[C@H](n3cc(C4CC4)nn3)CN2C(=O)c2cccs2)cc1 do in these assays?
PLK1 PBD inh: inactive; PI5P4Ka inh: inactive

How did Cc1ccc(Cn2c(C(C)Nc3nc(-c4ccc(Cl)c([N+](=O)[O-])c4)cs3)nc3cc(C(F)(F)F)ccc32)cc1 (stereo not drawn) do in these assays?
PLK1 PBD inh: inactive; HP1b chromo inh: inactive; JMJD2A Tudor inh: inconclusive; PI5P4Ka inh: inactive

Results for Cc1ccc(NC(=O)CSc2nc3c(c(=O)[nH]2)CCC3)cc1Cl ?
HP1b chromo inh: inactive; BAZ2B inh: inactive; G9a inh: inactive; JMJD2A Tudor inh: inactive

Results for Oc1c(/C=N/c2ncn[nH]2)ccc2ccccc12 ?
PLK1 PBD inh: inactive; HP1b chromo inh: inactive; BAZ2B inh: inactive; G9a inh: 2.2µM; JMJD2A Tudor inh: inconclusive; PI5P4Ka inh: inactive

Results for O=C(c1cc([N+](=O)[O-])ccc1Cl)N1c2ccccc2Sc2ccccc21 ?
PLK1 PBD inh: inactive; HP1b chromo inh: inactive; BAZ2B inh: inconclusive; G9a inh: 8.9µM; JMJD2A Tudor inh: inconclusive; PI5P4Ka inh: inactive

Results for CCOc1ccccc1C(=S)NC1CCCCC1 ?
PLK1 PBD inh: inconclusive; HP1b chromo inh: inactive; BAZ2B inh: inactive; G9a inh: 35µM; JMJD2A Tudor inh: inactive; PI5P4Ka inh: inactive

What do the screens show for `COc1cc(C(=O)NC(c2ccccc2Cl)c2cc(Cl)c3cccnc3c2O)cc(OC)c1OC` (stereo not drawn)?
HP1b chromo inh: inactive; BAZ2B inh: inactive; G9a inh: inactive; JMJD2A Tudor inh: inactive

Results for CCCC(=O)Nc1nnc(SCC(=O)N2CCCCC2)s1 ?
PLK1 PBD inh: inconclusive; HP1b chromo inh: inconclusive; BAZ2B inh: inactive; G9a inh: 18µM; JMJD2A Tudor inh: 71µM; PI5P4Ka inh: inactive

Results for CCS(=O)(=O)c1nc(S(=O)(=O)c2ccc(C)cc2)c(NCc2ccccc2Cl)s1 ?
HP1b chromo inh: inactive; BAZ2B inh: inactive; G9a inh: inactive; JMJD2A Tudor inh: inactive
